# Assay results: PubChem BioAssay AID1159580 (chemical genetic matrix, 2015)
# Where “and” joins values, the source holds several entries; their conditions need not be identical. Equal values may be shown once. The campaign covered roughly 5,500 compounds. About 2,000 (36%) were called active. Inconclusive results (about 18%) are left out. The list shows a part of the results. Unmarked numbers belong to inactive results. No stated cut-off is given here; in the data, active means normalized growth mostly below about 0.91 (no sharp cut-off); inconclusive means no clear call, values can overlap the other calls; inactive means mostly above about 0.92.
# Assay: chemical genetic growth profiling, strain panel (AID 1159580);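 further: tested at 20 µM; growth read once vehicle control cultures reached saturation at 30 °C; 1 = growth at the plate median or of vehicle wells; lower values mean less growth of the strain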
# Conditions: S. cerevisiae deletion strains, growth OD
structure (smiles),measurement,setting,value
COC(=O)c1cc(=O)c(O)c2c(O)c(O)ccc2c1,normalized growth,"locus YAL021C, strain ccr4, active compounds read low",1
same,normalized growth,"locus YAL026C, strain drs2, active compounds read low",0.968
same,normalized growth,"locus YAL030W, strain snc1, active compounds read low",0.991
same,normalized growth,"locus YBL061C, strain skt5, active compounds read low",0.988
same,normalized growth,"locus YBR009C, strain hhf1, active compounds read low",0.985
same,normalized growth,"locus YBR021W, strain FUR4, active compounds read low",1.07
same,normalized growth,"locus YBR023C, strain chs3, active compounds read low",0.995
same,normalized growth,"locus YBR171W, strain sec66, active compounds read low",0.976
same,normalized growth,"locus YBR229C, strain ROT2, active compounds read low",0.976
same,normalized growth,"locus YBR231C, strain swc5, active compounds read low",0.976
same,normalized growth,"locus YBR279W, strain paf1, active compounds read low",1
same,normalized growth,"locus YCL011C, strain gbp2, active compounds read low",1
same,normalized growth,"locus YCL016C, strain dcc1, active compounds read low",0.989
same,normalized growth,"locus YCL029C, strain bik1, active compounds read low",0.713 (active)
same,normalized growth,"locus YCL061C, strain MRC1, active compounds read low",0.987
same,normalized growth,"locus YCL069W, strain vba3, active compounds read low",1
same,normalized growth,"locus YCR088W, strain abp1, active compounds read low",0.997
same,normalized growth,"locus YDL005C, strain med2, active compounds read low",1.01
same,normalized growth,"locus YDL035C, strain GPR1, active compounds read low",0.512 (active)
same,normalized growth,"locus YDL040C, strain nat1, active compounds read low",0.986
same,normalized growth,"locus YDL074C, strain BRE1, active compounds read low",0.743 (active)
same,normalized growth,"locus YDL101C, strain DUN1, active compounds read low",0.778 (active)
same,normalized growth,"locus YDL185W, strain tfp1, active compounds read low",0.631 (active)
same,normalized growth,"locus YDL192W, strain arf1, active compounds read low",0.772 (active)
same,normalized growth,"locus YDR001C, strain nth1, active compounds read low",0.999
same,normalized growth,"locus YDR069C, strain doa4, active compounds read low",0.955
same,normalized growth,"locus YDR101C, strain arx1, active compounds read low",0.842 (active)
same,normalized growth,"locus YDR137W, strain rgp1, active compounds read low",0.821 (active)
same,normalized growth,"locus YDR150W, strain NUM1, active compounds read low",0.852 (active)
same,normalized growth,"locus YDR159W, strain sac3, active compounds read low",0.947
same,normalized growth,"locus YDR162C, strain NBP2, active compounds read low",0.275 (active)
same,normalized growth,"locus YDR195W, strain ref2",0.934
same,normalized growth,"locus YDR297W, strain sur2, active compounds read low",0.987
same,normalized growth,"locus YDR318W, strain mcm21, active compounds read low",0.856 (active)
same,normalized growth,"locus YDR334W, strain swr1, active compounds read low",0.983
same,normalized growth,"locus YDR335W, strain msn5, active compounds read low",0.994
same,normalized growth,"locus YDR388W, active compounds read low",0.954
same,normalized growth,"locus YDR392W, strain spt3, active compounds read low",0.99
same,normalized growth,"locus YDR502C, strain sam2, active compounds read low",0.891 (active)
same,normalized growth,"locus YEL003W, strain gim4, active compounds read low",0.996
same,normalized growth,"locus YEL037C, strain rad23, active compounds read low",0.997
same,normalized growth,"locus YEL061C, strain CIN8 (second series), active compounds read low",0.994
same,normalized growth,"locus YER015W, strain faa2, active compounds read low",0.985
same,normalized growth,"locus YER016W, strain bim1, active compounds read low",0.973
same,normalized growth,"locus YER110C, active compounds read low",0.988
same,normalized growth,"locus YER111C, strain swi4, active compounds read low",0.976
same,normalized growth,"locus YER155C, strain BEM2 (second series), active compounds read low",0.977
same,normalized growth,"locus YER155C, strain BEM2, active compounds read low",0.922 (active)
same,normalized growth,"locus YER167W, strain BCK2, active compounds read low",0.862 (active)
same,normalized growth,"locus YFR010W, strain ubp6, active compounds read low",0.958
same,normalized growth,"locus YGL078C, strain dbp3, active compounds read low",0.732 (active)
same,normalized growth,"locus YGL086W, strain mad1, active compounds read low",0.71 (active)
same,normalized growth,"locus YGL167C, strain pmr1, active compounds read low",0.98
same,normalized growth,"locus YGL173C, strain kem1, active compounds read low",0.984
same,normalized growth,"locus YGL227W, strain vid30, active compounds read low",0.988
same,normalized growth,"locus YGL240W, strain doc1, active compounds read low",1.01
same,normalized growth,"locus YGL248W, strain PDE1, active compounds read low",0.73 (active)
same,normalized growth,"locus YGL253W, strain hxk2, active compounds read low",0.998
same,normalized growth,"locus YGR078C, strain PAC10, active compounds read low",0.713 (active)
same,normalized growth,"locus YGR135W, strain pre9, active compounds read low",0.795 (active)
same,normalized growth,"locus YGR229C, strain SMI1, active compounds read low",0.151 (active)
same,normalized growth,"locus YGR252W, strain gcn5, active compounds read low",0.948
same,normalized growth,"locus YHR013C, strain ard1, active compounds read low",1.04
same,normalized growth,"locus YHR027C, strain rpn1, active compounds read low",0.991
same,normalized growth,"locus YHR030C, strain SLT2, active compounds read low",0.604 (active) and 0.636 (active)
same,normalized growth,"locus YHR079C, strain IRE1 (second series), active compounds read low",0.874 (active)
same,normalized growth,"locus YHR079C, strain IRE1, active compounds read low",0.81 (active)
same,normalized growth,"locus YHR094C, strain hxt1, active compounds read low",0.968
same,normalized growth,"locus YHR129C, strain ARP1, active compounds read low",0.681 (active)
same,normalized growth,"locus YHR142W, strain chs7, active compounds read low",1.02
same,normalized growth,"locus YHR200W, strain rpn10, active compounds read low",0.878 (active)
same,normalized growth,"locus YIL066C, strain RNR3, active compounds read low",0.552 (active)
same,normalized growth,"locus YIL073C, strain SPO22, active compounds read low",0.416 (active)
same,normalized growth,"locus YIL125W, strain kgd1, active compounds read low",0.812 (active)
same,normalized growth,"locus YIR030C, strain dcg1, active compounds read low",0.932
same,normalized growth,"locus YJL092W, strain hpr5, active compounds read low",0.991
same,normalized growth,"locus YJL095W, strain BCK1 (second series), active compounds read low",0.99
same,normalized growth,"locus YJL095W, strain BCK1, active compounds read low",0.59 (active) and 0.624 (active)
same,normalized growth,"locus YJL115W, strain asf1, active compounds read low",0.99
same,normalized growth,"locus YJL129C, strain trk1, active compounds read low",0.997
same,normalized growth,"locus YJL134W, strain LCB3, active compounds read low",0.958
same,normalized growth,"locus YJL154C, strain vps35, active compounds read low",1.02
same,normalized growth,"locus YJL164C, strain tpk1, active compounds read low",0.995
same,normalized growth,"locus YJL166W, strain qcr8, active compounds read low",0.999
same,normalized growth,"locus YJL168C, strain set2, active compounds read low",0.924 (active)
same,normalized growth,"locus YJL187C, strain SWE1 (second series), active compounds read low",0.627 (active)
same,normalized growth,"locus YJL187C, strain SWE1, active compounds read low",0.992
